FUS yeast rescue: suppressors of FUS proteinopathy in yeast. S. cerevisiae FUS-expressing, growth rescue, OD600, 24 h. hit rate 0.24% among 390,000. AID 1347120. Potency, µM (doses to about 76.6 µM), most hits filed as activators;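 also: plate controls were DMSO vehicle for no effect and reference control for full effect; nearly all actives have a fitted effect of over 55% in size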
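Galactose (2%) drives FUS expression in yeast precultured in raffinose; seeding density OD 0.005. Test compounds incubated 24hr at 30C and 99% humidity before absorbance at 600 nm was measured.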
TDP-43 yeast inh: inhibitors of TDP-43 toxicity in yeast; TDP-43 expressing yeast growth rescue, BacTiter-Glo, 24 h; Potency, µM (titrated, usually from 46.1 µM), inactives show top-dose growth rescue (activation), actives largely listed as activators; hit rate 1.8% among 410,000; AID 652104; also: % of control where 0% means no effect; nearly all actives have a fitted effect of over 50% in size
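Growth rescue of TDP-43-toxic yeast measured as ATP luminescence (BacTiter-Glo). Cells grown to mid-log in raffinose, induced in galactose at OD600=0.02, exposed to compound 24 hr at 30 deg C.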
Abeta rescue: A-beta toxicity reversal in yeast | yeast expressing A-beta42, growth rescue, OD600, 48 h; response scale: 0% DMSO, 100% iron-clioquinol control | Potency, µM (doses to about 46.1 µM), most hits filed as activators | hit rate 0.063% among 410,000 | AID 1347071; also: nearly all actives have a fitted effect of over 55% in size
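Yeast A-beta toxicity model in growth medium with pinned compounds, 48 h at 30 C; growth read as absorbance at 600 nm. Normalized to FeCl3/clioquinol equimolar mix (positive) and DMSO (negative).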
aSyn yeast inh: alpha-synuclein toxicity inhibition in yeast; Yeast expressing alpha-synuclein, growth rescue, BacTiter-Glo, 24 h; Potency, µM (series often up to 46.1 µM), inactives show at the top dose growth rescue (activation), usual class: activators; hit rate 0.14% among 370,000; also: % of control where 0% means no effect; nearly all actives have a fitted effect of over 65% in size
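Readout is rescue of growth in alpha-synuclein-expressing yeast, so inhibitors of toxicity appear as activators. Growth after 24 hr at 30 deg C in galactose medium is quantified by luminescence.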
Numbers without * were called inactive; i = inactive; ? = inconclusive; . = no result shown; [ ] = dose if it differs, or a comment. A selection: hits, their analogues and other compounds. The true share with any hit is near 2.1%. Calls follow the shape of the dose curve; as a rule, active = well fitted curve in the direction sought with a large enough effect; inconclusive = small, poorly fitted or top-dose-only effect, or another doubt; inactive = no such curve, though single readings can be large; an effect the other way counts as inactive or inconclusive. Potency is read from the fitted curve at half-maximal effect.

SMILES	FUS yeast rescue	TDP-43 yeast inh	Abeta rescue	aSyn yeast inh
COc1ccc(C=C(C(=O)c2ccccc2)C(=O)c2ccccc2)cc1	i	14.1µM*	i	6.3%
Cc1ccc(NC(=O)c2nc(S(C)(=O)=O)ncc2N(Cc2ccccc2)Cc2ccco2)c(C)c1	i	11.4%	i	.
Cc1ccc(-n2ncc3c(N4CCN(Cc5ccccc5)CC4)ncnc32)cc1Cl	i	12.2%	i	.
Cc1ccc(NC(=O)CSCC(=O)N(C)CCOc2ccc(Cl)cc2)cc1	i	?	i	9.0%
O=C(N=c1ccn(-c2nc3ccccc3nc2NS(=O)(=O)c2ccc(Cl)cc2)cc1)c1cccs1	i	-8.9%	i	1.6%
COc1ccc(Cc2nn3c(-c4ccccc4OC)nnc3s2)cc1	i	?	i	-4.4%
Cc1ccc(NS(=O)(=O)c2cc3c(cc2Cl)NC(=O)CO3)cc1C	i	.	.	.
COc1ccc(S(=O)(=O)Oc2ccc3cccc(N)c3c2)cc1	i	15.8µM*	?	?
COc1c(C)cc(Br)cc1C(=O)Nc1cccc(-c2nc3ncccc3o2)c1	i	12.6µM*	i	0.9%
COc1ccccc1N1CCN(C(=O)c2cc3c(=O)n4ccccc4nc3s2)CC1	i	20µM*	i	8.0%
CCN(Cc1ccccc1)C(=S)NC(=O)c1ccccc1Br	i	23.7%	10µM*	12.4%
Cc1ccccc1C(=O)Nc1ccc2nc(Nc3cccc(C(F)(F)F)c3)cc(C)c2c1	i	17.8µM*	i	.
O=C(NCc1cccs1)C1CCN(S(=O)(=O)c2cccc3ccccc23)CC1	i	.	.	.
O=C(N/N=C/c1ccc(Cl)cc1)Nc1ccccc1	i	2.82µM*	i	11.7%
C[n+]1ccc(/C=C/c2ccc(C=S)cc2)c2ccccc21	.	.	.	-8.1%
CC(=O)Nc1ccc(N=Nc2ccccc2)cc1	.	10µM*	i	-11.8%
CC1(C(=O)Nc2cccc(OC(F)(F)F)c2)Cc2c(-c3ccc4c(c3)OCO4)ccnc2O1 (stereo not given)	i	0.3%	i	3.55µM*
Cc1nc([N+](=O)[O-])c(Br)n1CC(=O)c1ccc(Br)cc1	i	11.2µM*	i	6.9%
CCc1ccc(C2NC(=S)NC3=C2C(=O)N(c2ccccc2OC)C(c2ccc(CC)cc2)N3)cc1 (stereo not given)	?	5.7%	i	-21.9%
O=C(C1CCN(c2ncnc3c2nc2n3CCCCC2)CC1)N1CCN(c2cccc(Cl)c2)CC1	?	27.5%	i	8.7%
CC(Oc1ccc(Br)cc1)c1nc2c3ccccc3nc(=S)n2[nH]1 (stereo not given)	35.5µM*	-8.8%	?	16.9%
COc1cccc(CNc2nccn(-c3cc(C)cc(C)c3)c2=O)c1	i	17.8µM*	i	.
CC(C)C(=O)Nc1ncc(Cc2cccc(Cl)c2)s1	i	17.8µM*	?	0.6%
C=CCc1c(C)nc2nc(SCC(=O)Nc3cccc(Cl)c3)nn2c1C	i	31.6µM*	i	.
Cc1oc(-c2cccc(Br)c2)nc1Cn1c(SCc2cccc(F)c2)nc2cccnc21	i	28.2µM*	?	.
SMILES	FUS yeast rescue	TDP-43 yeast inh	Abeta rescue	aSyn yeast inh
COc1ccc(N2CC(NC(=O)c3cc4ccccc4o3)CC2=O)cc1 (stereo not given)	i	16.1%	i	.
COc1ccc(Nc2nc(N)nc(CSC(=S)N3CCN(c4ccccc4)CC3)n2)cc1	?	17.8µM*	i	11.5%
O=[N+]([O-])c1cc(C(F)(F)F)ccc1Oc1cccnc1[N+](=O)[O-]	i	-6.9%[0.397 µM]	i	-1.7%
COc1ccc(NC(=O)c2cc(-c3cc(F)ccc3OC)n[nH]2)cn1	i	20µM*	i	-22.7%
Cn1c2c(c3cnc4cc(Cl)ccc4c31)CN(Cc1ccc(Cl)cc1)CC2	.	.	.	7.9%
Cc1cc(C(F)(F)F)n2nc(-c3cnn(C)c3C(F)(F)F)c(Br)c2n1	i	12.6µM*	i	5.1%
O=C1CSc2ccc(C(=O)N3CCCC(C(=O)N4CCCCC4)C3)cc2N1 (stereo not given)	i	.	.	.
Cc1ccc(/C(N)=N/OC(=O)Cc2cccc3ccccc23)cc1	i	14.1µM*	i	-20.3%
COc1ccc(OCC(=O)Nc2ccccc2N2CCCCC2)cc1	i	11.2µM*	i	16.2%
CN1CCC(N(C)C(=O)c2sc3cc(F)ccc3c2Cl)CC1	i	5.6%	i	-6.0%
Cc1cccc(Oc2c(C=O)c3ccccc3n2C)c1	i	17.8µM*	i	-4.8%
COc1ccc2sc(-c3ccccc3OC)c(C#CCCO)c2c1	i	20µM*	i	-11.8%
Cc1cnc(NC(=O)CSc2ccc(Cl)cc2)s1	i	11.2µM*	?	2.8%
O=C(C1=C[C@@H]2[C@H]3C(=O)N(c4cccc(Cl)c4)C(=O)[C@H]3[C@@H](C(=O)c3ccc(Cl)cc3)N2C=C1)c1ccccc1	i	-13.8%[0.397 µM]	i	-5.8%
COc1ccc(/C=C2/C(=O)ON=C2c2ccccc2)cc1OC	i	?	i	12.6µM*
O=C(NC1CCCCN(Cc2cccc(Cl)c2)C1=O)C1CCCCC1 (stereo not given)	i	.	.	.
Cc1cc(C)cc(-n2ccnc2SCC(=O)Nc2cccc3ccccc23)c1	i	20µM*	i	10.3%
COc1ccccc1-c1sc2cc3c(cc2c1C#CCO)OCO3	?	22.4µM*	i	0.3%
CCN1C[C@@H]2[C@@H]3C(=O)N(Cc4ccccc4)C(=O)[C@@H]3[C@](Cc3ccccc3)(C1=O)N2C(=O)c1ccc(Cl)c(Cl)c1	i	4.6%	i	1.7%
C/C=C/C1=CC(=O)C[C@H](c2ccc3c(c2)OCO3)C1	i	11.2µM*	i	8.1%
Cc1cc(N)n2ncc(-c3ccc(Cl)cc3)c2n1	i	8.91µM*	i	-11.7%
O=C(Nc1cccc(-c2nc3ncccc3o2)c1)c1ccc(-c2cccc(Cl)c2Cl)o1	i	4.1%	i	.
COc1ccc(/C=C(\C#N)c2nc3ccccc3c(=O)[nH]2)cc1OC	i	18.2%	i	.
O=C(Nc1ccccc1)C1=C[C@H](c2coc3ccccc3c2=O)C[C@H](OCc2ccc(CO)cc2)O1	?	20µM*	i	0.6%
CN1CCSc2ccc(C(=O)NCc3cccc(Br)c3)cc21	i	15.8µM*	i	4.8%
SMILES	FUS yeast rescue	TDP-43 yeast inh	Abeta rescue	aSyn yeast inh
CC(=O)Nc1ncc(Cc2cccc(Cl)c2)s1	i	-2.2%	i	-17.2%
CC(=O)Nc1nc2ccc(Br)cc2s1	i	12.6µM*	i	-18.3%
O=C(COc1c(Br)cc(Br)c2cccnc12)N1CCc2ccccc2C1	i	?	i	12.6µM*
Cc1cccc(CCNC(=O)Cn2ncc3c(=O)oc4ccccc4c32)c1	i	3.1%	i	.
O=Cc1nc(Nc2cc(F)cc(F)c2)nc(NC2CCCC2)n1	i	.	.	.
COc1ccc(CNC(=O)/C=C/c2ccccc2[N+](=O)[O-])cc1	i	-16.0%	i	-1.1%
CC1CCCN(S(=O)(=O)c2cc3c4c(c2)CC(=O)N4CCC3)C1 (stereo not given)	i	23.6%	i	.

Assay outcomes deposited in PubChem BioAssay by National Center for Advancing Translational Sciences (NCATS).
